Screening results as filed in PubChem.
eIF4E-4G inh: eIF4E/eIF4G interaction inhibition in translation initiation; TR-FRET eIF4E-eIF4GI(517-606) binding, 2 h; inhibition, % at 21.7 µM; P63073+Q04637; hit rate 0.37% among 220,000;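 active = inhibition above about 30%, limit read from the data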;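 also: 0% = full FRET control wells and 100% = background wells lacking eIF4GI fragment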
EBV gp42 inh: EBV gp42 inhibition | AID 1085 | hit rate 0.42% among 220,000 | Fluorescence polarization binding assay, mP read-out | inhibition, % (tested at 21.74 µM); in the data active = inhibition above about 50%
Target sequence (Q1HVG2 whole entry, looked up): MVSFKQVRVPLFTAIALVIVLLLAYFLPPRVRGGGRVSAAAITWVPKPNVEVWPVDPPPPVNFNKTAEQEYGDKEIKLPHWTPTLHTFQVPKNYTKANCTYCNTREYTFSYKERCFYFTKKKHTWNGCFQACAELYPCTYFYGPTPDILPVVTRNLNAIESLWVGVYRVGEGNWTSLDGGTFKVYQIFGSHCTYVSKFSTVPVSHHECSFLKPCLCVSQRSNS
PABP1 MLLE inh: inhibitors of microRNA-mediated deadenylation, human PABP1 MLLE binding | inhibition, % at 20 µM | GST-MLLE / FITC-PAM2 fluorescence polarization | P11940 | hit rate 0.36% among 360,000; in the data active = inhibition above about 35%, passing the limit was not always enough;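 also: plate controls were DMSO wells with GST-MLLE for no effect and wells lacking GST-MLLE protein for full effect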
eIF4H FP inh: inhibitors of RNA binding by human eIF4H | Q15056 | inhibition, % at 35 µM | hit rate 0.94% among 290,000 | eIF4H fluorescence polarization binding assay;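 also: calls also rest on retests at 20 µM and on dose response follow-up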
PABP polyA inh: PABP-poly(A) binding inhibition | PABP-poly(A) RNA binding, fluorescence polarization | calls only at 35 µM | hit rate 1% among 290,000;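 also: calls also rest on retests at 20 µM and on dose response follow-up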
An asterisk follows results filed as active; i = inactive; ? = inconclusive; · = no result given; + = active, no number; [ ] = another dose, or the depositor's remark. An excerpt weighted towards active compounds, which were near 1.7% of everything screened. Unless noted, no rule for the calls is given here.

SMILES	eIF4E-4G inh	EBV gp42 inh	PABP1 MLLE inh	eIF4H FP inh	PABP polyA inh
COc1cccc(S(=O)(=O)N(C)C[C@H]2Oc3ncc(Br)cc3C(=O)N([C@@H](C)CO)C[C@@H]2C)c1	·	·	-2	·	·
Cc1ccc(Nc2c([N+](=O)[O-])ccc3c2=NC2(CCCCC2)N=3)cc1	5	-4	39*	-4	i
Cc1ccc2cccc(Oc3ccc([N+](=O)[O-])cc3[N+](=O)[O-])c2n1	6	-8	10	6	i
Cc1ccnc2ccc(SC(F)(F)F)cc12	2	-4	-12	-1	i
CC(Oc1cccc(Cl)c1)C(=O)Nc1ccc(N2CCOCC2)cc1N1CCOCC1 (configuration not stated)	·	·	3	·	·
CC(C)c1ccc(S(=O)(=O)/N=C2/C=C(Sc3ncn[nH]3)C(=O)c3ccccc32)cc1	21	-35	19	17	i
Nc1ccc2[nH]ncc2c1	4	-6	4	57*	+
S=C(Nc1ccccc1)Nc1nc2ccccc2n1CCOc1ccccc1	-11	-9	29	0	i
CNc1ccc(-c2cccc(CO)c2)cn1	·	·	17	·	·
Cc1c(N=Nc2c(-c3ccc([N+](=O)[O-])cc3)[nH]n(C(N)=S)c2=O)cccc1[N+](=O)[O-]	33*	109*	41*	?	+
COCCn1cc(-c2csc(N)n2)c2ccccc21	·	·	35	12	i
CC1Cc2ccccc2N1C(=O)CN1C(=O)NC(C)(c2ccc3c(c2)OCCO3)C1=O (configuration not stated)	7	-8	-42	0.5*	+
COc1ccc(N/C=C2/Sc3ccccc3NC2=O)cc1	-1	-1	28	2	i
CCn1c(C)nc2cc(N)ccc21	6	-24	5	12	i
O=C1c2nccnc2C(=O)N1c1ccc(C(F)(F)F)cc1	-3	-3	8	6	i
Cc1ccc(N2C(=O)c3cccc4c(N)ccc(c34)C2=O)c2cccnc12	2	39	i	?	?
Cc1nc2ccccn2c1/C(O)=C1\C(=O)C(=O)N(CCN2CCOCC2)C1c1ccncc1 (configuration not stated)	12	-7	28	12	i
CCn1cc(C(=O)Nc2ccccc2)c(=O)c2ccc(C)nc21	-1	9	·	10	i
COc1ccc(C(=O)C[n+]2cccc3cc(OC)ccc32)cc1	·	·	-12	72	i
CC(C)(C)[C@H]1C=C(C(=O)O)O[C@@H](OCCCCO)C1	·	·	6	·	·
CCOC(=O)C1=C(COC(=O)CCCOc2ccccc2)NC(=O)NC1C (configuration not stated)	·	·	-3	·	·
CC(NC(=O)c1cccs1)C(S)c1ccccc1 (configuration not stated)	·	·	43*	-11	i
CCCCCC(=O)N1C[C@H](n2cc(-c3ccc(F)cc3)nn2)[C@@H](O)C[C@@H]1c1ccc(C)cc1	·	·	10	·	·
O=Cc1ccc2noc(-c3ccc(F)cc3)c2c1	3	151*	113	?	?
Cc1cc(C)c(C)c(S(=O)(=O)N2CCCN(C)CC2)c1C	·	·	8	-10	i
SMILES	eIF4E-4G inh	EBV gp42 inh	PABP1 MLLE inh	eIF4H FP inh	PABP polyA inh
Cc1cc(C)n2nc3nc(N4CCCCC4)nc(-c4ccco4)c3c2n1	3	13	3	72*	+
COc1ccccc1NNC(=O)c1cc(C(C)(C)C)nn1Cc1ccccc1	4	-3	1	-16	i
Cc1cccc(Nc2n[nH]c(=S)s2)c1C	58*	-6	30	-4	i
CCc1nn(C)c2c(=O)c(=O)c2n(C)[nH]1	8	23	23	99*	+
CC(Oc1ccc(Cl)cc1Cl)C(=O)Nc1ccc(O)cc1 (configuration not stated)	-1	21	10	2.6*	i
COc1cccc2c(=O)c3cccc(N)c3[nH]c12	1	-10	7	94*	+
CC(=O)Nc1ccc(S(=O)(=O)NC(C)C(=O)NC(C)c2ccccc2)cc1 (configuration not stated)	-1	-17	49*	0	i
COc1cc(C(=S)N2CCCCC2)ccc1O	5	-1	38*	-6	i
CC1(C2CC2)NC(=O)N(CC(=O)Nc2ccc(OC(F)F)cc2)C1=O (configuration not stated)	·	·	3	·	·
O=C(Nc1ccnn1C1CCN(Cc2ccccc2F)CC1)C1CCCC1	·	·	1	4	i
CCN1CCC2(CC1)Oc1c(OC)cccc1C1CC(c3cccnc3)=NN12 (configuration not stated)	1	-7	0	-10	i
CC(C)(C)OC(=O)C[C@@H]1C/C=C\C[C@H](CC(=O)N[C@H](CO)Cc2ccccc2)C(=O)N[C@@H](Cc2c[nH]c3ccccc23)COC1=O	·	·	-21	·	·
O=[N+]([O-])c1cc(/C=N\Nc2nccs2)ccc1O	49*[fluorescence artefact?]	93*	·	93*	+
O=C(CC1SC(N2CCOCC2)=NC1=O)Nc1cc([N+](=O)[O-])ccc1Cl (configuration not stated)	0	-1	17	?	+
COc1ccc(/C(O)=C2/C(=O)C(=O)N(CC3CCCO3)C2c2ccc(O)c(OC)c2)cc1 (configuration not stated)	-1	-10	17	+	+
COC(=O)c1ccccc1NC(=O)COC(=O)c1ccco1	0	18	0	11	i
CN(C)c1ccc(/C=C2\SC(=O)N(CC(O)Cn3c4ccccc4c4ccccc43)C2=O)cc1 (configuration not stated)	-5	115*	-58	?	i
Nc1ccc(-c2nc3ncccc3o2)cc1	·	·	0	-12	i
O=C1CC(=O)N(Cc2ccco2)C(=S)N1	-1	-3	-118	64*	+
O=C1CC(c2ccccc2)Sc2nc3ccccc3n21 (configuration not stated)	-4	1	-36	-2	i
CC1CN(C(=O)c2ccc(COc3ccccc3Br)o2)CC(C)O1 (configuration not stated)	1	-15	-6	-9	i
COc1ccc(-n2ncc3c(SCC(=O)N4CCN(c5ccccc5OC)CC4)ncnc32)cc1	1	-11	2	-2	i
COC1OC(COC(=O)c2ccccc2)C(OC(=O)c2ccccc2)C1OC(=O)c1ccccc1 (configuration not stated)	·	·	17	-12	i
Cc1cc(-c2ccc(C(C)C)c(S(=O)(=O)Nc3ccccn3)c2)on1	·	·	13	10	i
COc1cc2c(C#N)c(N3CCc4ccccc4C3)nc(N)c2c(N)n1	·	·	2	122*	+
CC(C)N1CC=C2C(C#N)=C(N)C(C#N)(C#N)[C@H](c3ccoc3)[C@H]2C1	-1	130*	·	?	?
COc1ccc2[nH]c3c(=O)n(CCCCC(=O)N4CCC(C(N)=O)CC4)c(=S)[nH]c3c2c1	-2	-36	51*	-2	i
CN(C)c1nc(-c2cn(CCC#N)c3ccccc23)cs1	·	·	49*	18	i
COc1cc(N2CCCC2)c(OC)cc1/C=C(/C#N)c1ccc(F)cc1	5	139*	-136	35	i
